Records with an inconclusive call do not appear. Activity calls are given as the source filed them. Calls follow the shape of the dose curve; as a rule, active = well fitted inhibition curve with a large enough effect; inconclusive = small, poorly fitted or top-dose-only effect; inactive = flat fitted curve, though single readings scatter.
System: CP269
Assay: qHTS profiling for inhibitors of Plasmodium falciparum proliferation (AID 504749);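 also: 0% = DMSO vehicle and full inhibition = artemisinin control; nearly all actives have a fitted effect of over 60% in size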
Conditions: P. falciparum in erythrocytes, SYBR Green DNA, 72 h; series mostly up to 28.7 µM; activity, negative = inhibition: at the top concentration
Method in brief: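 SYBR Green fluorescence of parasite DNA, read after lysis and overnight dark incubation, measured growth over 72 h in erythrocyte culture at 0.3% parasitemia and 2.5% hematocrit. Data normalised to DMSO and 0.29 uM artemisinin, with plate-drift correction.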

| Structure (SMILES) | activity, negative = inhibition |
| --- | --- |
| CCCOC(=O)c1ccccc1O | -6.68% (inactive) |
| COc1cc2c(cc1OC)[C@@H](Cc1cc(OC)c(OC)c(OC)c1)[N+](C)(CCCOC(=O)CC/C=C/CCC(=O)OCCC[N+]1(C)CCc3cc(OC)c(OC)cc3[C@H]1Cc1cc(OC)c(OC)c(OC)c1)CC2 (stereo partly specified) | -5.23% (inactive) |
| OC[C@H]1O[C@@](CO)(O[C@H]2O[C@H](CO)[C@@H](O)[C@H](O)[C@H]2O)[C@@H](O)[C@@H]1O | 1.96% (inactive) |
| CCC(Cc1c(I)cc(I)c(O)c1I)C(=O)O (stereo unspecified) | -0.7% (inactive) |
| Nc1ncnc2c1ncn2CCOCP(=O)(O)O | -3.53% (inactive) |
| O=C(O)CCC/C=C\C[C@@H]1[C@@H](/C=C/[C@@H](O)COc2cccc(Cl)c2)[C@H](O)C[C@@H]1O | -13.3% (inactive) |
| N=C(N)n1cccn1 | -5.38% (inactive) |
| CCSc1ccc2c(c1)N(CCCN1CCN(C)CC1)c1ccccc1S2 | -13.2% [at 12.8 µM] (inactive) |
| CC(C)c1nc(N(C)S(C)(=O)=O)nc(-c2ccc(F)cc2)c1/C=C/C(O)CC(O)CC(=O)O (stereo unspecified) | 3.16% (inactive) |
| CCOC(C)OCC | -0.468% (inactive) |
| NCCN | 3.31% (inactive) |
| CC(CC=O)CCCC(C)(C)O (stereo unspecified) | -0.758% (inactive) |
| CC(C)(COP(=O)(O)OP(=O)(O)OC[C@H]1O[C@@H](n2cnc3c(N)ncnc32)[C@H](O)[C@@H]1OP(=O)(O)O)C(O)C(=O)NCCC(=O)NCCS (stereo partly specified) | -2.93% (inactive) |
| O=C1c2ccccc2CN2C(=O)c3ccccc3CN12 | 1.94% (inactive) |
| O=C1c2ccccc2C(=O)C1c1ccc(F)cc1 | -1.89% (inactive) |
| CNC(=O)C[C@@H](N)C(=O)N[C@@H](C(=O)N[C@@H]1C(=O)N2[C@@H]1SC(C)(C)[C@@H]2C(=O)O)c1ccc(O)cc1 | -0.313% (inactive) |

— PubChem BioAssay (NCATS)
